KB-V1 MDR tox – qHTS assay for MDR1-selective chemotherapeutics: Primary screen using the drug-selected MDR subline cells KB-V1; KB-V1 MDR cells viability, CellTiter-Glo, 72 h; Potency, µM (doses to about 46.1 µM), hits mostly cytotoxic; 400,000 tested, 3.4% active; note: nearly all actives have a fitted effect of over 60% in size
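Potencies derive from concentration-effect curves fitted to normalized luminescence (CellTiter-Glo) of KB-V1 cells treated for 72 h at 37 degrees C in phenol-red-free DMEM containing 10% FBS.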
SW480 rerep – A quantitative high throughput screen for small molecules that induce DNA re-replication in SW480 colon adenocarcinoma cells; SW480 DNA re-replication, Hoechst DNA content imaging, 48 h; Potency, µM (titrated, usually from 46.1 µM), hits mostly activators; 340,000 tested, 1.8% active; AID 624297, 2012; note: nearly all actives have a fitted effect of over 55% in size
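Image-based read-out: total Hoechst fluorescence of nuclei (405 nm excitation, 500-530 nm emission), with hits raising the fraction of high-intensity nuclei. SW480 colon cells incubated 48 hr with compounds at 37 C.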
KB-3-1 tox – qHTS assay for MDR1-selective chemotherapeutics: Primary screen using the parental adenocarcinoma cell KB-3-1 | Potency, µM (highest dose often 46.1 µM), usual class: cytotoxic | KB-3-1 viability, CellTiter-Glo ATP luminescence, 72 h | 400,000 tested, 1.4% active; note: nearly all actives have a fitted effect of over 60% in size
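Parental KB-3-1 adenocarcinoma cells in phenol-red-free DMEM with 10% FBS were pin-treated with compounds at several concentrations, incubated 72 h at 37 °C, and viability read by CellTiter-Glo luminescence; concentration-effect curves were fitted after normalization.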
HT1080 IDH1KD tx – qHTS for induction of synthetic lethality in tumor cells producing 2HG: qHTS for the HT-1080-IDH1KD cell line; HT-1080 IDH1 knockdown viability, ATP luminescence, 48 h; Potency, µM (top dose mostly 46.1 µM), most hits filed as cytotoxic; 360,000 tested, 2% active
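In this qHTS, HT-1080 cells depleted of IDH1 are exposed for 48 h at 37 °C to compound titrations. Toxicity is scored from CellTiter-Glo luminescence, with DMSO as full viability and medium alone as none.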
HT1080-NT tox – qHTS for induction of synthetic lethality in tumor cells producing 2HG: qHTS for the HT-1080-NT fibrosarcoma cell line. HT-1080-NT fibrosarcoma viability, CellTiter-Glo ATP luminescence, 48 h. Potency, µM (top dose mostly 46.1 µM), usual class: cytotoxic. 360,000 tested, 1.6% active. AID 686970, 2013;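 note: NT is the 2HG producing partner of a matched IDH1 knockdown line; nearly all actives have a fitted effect of over 55% in size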
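Viability of the 2HG-overproducing fibrosarcoma line after 48 hours of compound exposure at 37 degrees C was determined by luminescence with CellTiter-Glo, and concentration-effect curves were then fitted and categorized.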
MCF10A rerep – A quantitative high throughput screen for small molecules that induce DNA re-replication in MCF 10a normal breast cells | MCF 10A DNA re-replication, Hoechst nuclear intensity, 48 h | Potency, µM (top dose mostly 46.1 µM), actives largely listed as activators | 350,000 tested, 2.9% active; note: nearly all actives have a fitted effect of over 50% in size
Each line names hits and unclear results; the compound was inactive in the other large screens. Most compounds without a hit are left out; they make up all but 7.9% or so of the library. Calls come from the whole dose curve; as a rule, active = well fitted curve in the direction sought with a large enough effect; inconclusive = small, poorly fitted or top-dose-only effect, or another doubt; inactive = no such curve, though single readings can be large; an effect the other way counts as inactive or inconclusive.

OC(Cn1cncn1)(Cn1cncn1)c1ccc(F)cc1F	SW480 rerep inconclusive
CCC(=O)[C@@H](C)[C@@H](O)[C@H](C)C[C@@H](C)C1OC(=O)C[C@@]2(O)CC=C(C)C(O2)C(C)=CCCC[C@H](O[C@H]2C[C@@H](OC(N)=O)[C@H](O)[C@@H](C)O2)C=C[C@H](C)C[C@H]1C (some centres undefined)	KB-V1 MDR tox inconclusive, KB-3-1 tox 0.65µM, HT1080 IDH1KD tx 21µM, HT1080-NT tox 12µM (no result: SW480 rerep, MCF10A rerep)
CCOc1cccc(=NC2CCCCC2)c2c(C)n(C)c(C)c12	KB-V1 MDR tox inconclusive, KB-3-1 tox 18µM, HT1080 IDH1KD tx 13µM, HT1080-NT tox 21µM
O=C(Cc1ccc(N(CCCl)CCCl)cc1)NC(Cc1ccc(Cl)cc1)C(=O)O (centres undefined)	none
O=C(Cc1c[nH]c2ccccc12)NNCc1ccc(N(CCCl)CCCl)cc1	SW480 rerep 16µM, KB-3-1 tox inconclusive

From PubChem BioAssay
